The text below walks through data of PubChem BioAssay AID720567 (Broad Institute, 2013).

Measured potencies and affinities stand elsewhere. Activity calls are given as the source filed them. No rule for the calls is given here.

A short description of this assay: HEK293 cell cytotoxicity, dose response, cytotoxicity control, dry powder samples (AID 720567). The settings on record: plate reader; series mostly up to 15 µM.
`COc1ccc(-c2nnc(SCc3ccccc3)o2)cc1`: the compound was classed as inactive. As for `Cc1ccc(Oc2ccc(S(=O)(=O)N3CCOCC3)cc2C(N)=O)c(-n2nc3ccccc3n2)c1`, the entry is “inactive”; as for `CCOC(=O)c1ccc(Oc2cc(C)nc(SC)n2)cc1`, “inactive”. With `CC(=O)N1CCC(=O)c2cc3ccccc3cc21`, the outcome was inactive. In the case of `COc1ccccc1CSc1nnc(-c2ccccc2)o1` it was “inactive”.

As to `Cc1cc(=O)[nH]c(N/N=C/c2cc(C)n(CC(F)(F)F)c2C)n1`, the compound was called inactive. As for `Cc1[nH][nH]c(=O)c1C(c1ccc(-c2ccc(Cl)c(Cl)c2)o1)c1c(C)[nH][nH]c1=O`, the entry is “inactive”; as for `Cc1cc(C)nc(/N=C(\N)Nc2ccc(OCc3ccccc3)cc2)n1`, “inactive”; as for `CCCCOc1ccccc1C1CC(=O)NC2=C1C(=O)CCC2` (stereo not drawn), “inactive”. As for `CCCNS(=O)(=O)c1cccc(C(=O)OCc2cc(=O)oc3cc(OC)ccc23)c1`, the entry is “inactive”; as for `Cc1cnc(NC(=O)c2cc(S(=O)(=O)N(C)C)ccc2N2CCCC2)s1`, “inactive”. As for `COc1cc(Nc2c3c(nc4ccccc24)CCCC3)cc(OC)c1OC`, the entry is “inactive”; as for `Cc1ccc(C(=O)c2cc([N+](=O)[O-])ccc2N2CCOCC2)cc1C`, “inactive”. For the compound `COc1cc(-c2nnc(SCC3(c4ccc(Br)cc4)OCCO3)o2)cc(OC)c1OC`, the result was inactive. As for `CCN(CC)CCOc1ccc2c(c1)C(=NNC(=O)c1ccccn1)c1cc(OCCN(CC)CC)ccc1-2`, the entry is “inactive”; as for `O=C(Cc1ccccc1)c1nnc(-c2ccccc2)o1`, “inactive”. In the case of `COc1ccccc1OCC(=O)NNC(=O)c1ccoc1C` it was “inactive”; in that of `Nc1nc(=S)c2ncn([C@@H]3O[C@H](CO)[C@@H](O)[C@H]3O)c2[nH]1`, “inactive”.

In the case of `CCN(CC)CCC(=O)Nc1cccc2c1C(=O)c1ccccc1C2=O`, the compound was called inactive. As for `COc1ccccc1-c1nnc(SCc2ccccc2)o1`, the entry is “inactive”; as for `CCN(CC)CCCNc1nc2cc(OC)c(OC)cc2c2nc(-c3ccccc3)nn12`, “inactive”.

As to `Cc1ccc(/C=N/NC(=O)C2COc3ccccc3O2)s1` (stereo not drawn), the compound was classed as inactive. In the case of `CCOc1ccc(S(=O)(=O)NCc2ccccn2)cc1NC(=O)c1ccccc1F` it was “inactive”; in that of `O=C1CCN(Cc2ccccc2)c2cc3ccccc3cc21`, “inactive”. On to `Brc1ccc(CSc2nnc(-c3ccccc3)o2)cc1`, for which the result was inactive. As for `O=C1CCNc2cc3ccccc3cc21`, the entry is “inactive”; as for `COc1ccc2c(COC(=O)c3cccc(S(=O)(=O)NCC(C)C)c3)cc(=O)oc2c1`, “inactive”; as for `CC(=O)c1cccc(NC(=O)CSc2ncc(C(=O)Nc3ccccc3)c(=O)n2C)c1`, “inactive”.
